The values below come from paper PMC7862700, “An all-to-all approach to the identification of sequence-specific readers for epigenetic DNA modifications on cytosine”.

Common to all, as to assay: DAPPL (digital affinity profiling via proximity ligation, sequencing); 10 mM Tris-HCl pH 7.5, 50 mM NaCl, 1 mM DTT, 4% glycerol, room temperature, 30 min; GST-TFs on glutathione beads, 16-mer random dsDNA library, 0.1% formaldehyde crosslink after washing; high values mean tight binding
Common to all, as to conditions: protein: recombinant; tags: N-terminal GST; dsDNA, one strand shown

One experiment addresses T1, ELK1 (Homo sapiens, UniProt P19419 1-428).
T1 sequence: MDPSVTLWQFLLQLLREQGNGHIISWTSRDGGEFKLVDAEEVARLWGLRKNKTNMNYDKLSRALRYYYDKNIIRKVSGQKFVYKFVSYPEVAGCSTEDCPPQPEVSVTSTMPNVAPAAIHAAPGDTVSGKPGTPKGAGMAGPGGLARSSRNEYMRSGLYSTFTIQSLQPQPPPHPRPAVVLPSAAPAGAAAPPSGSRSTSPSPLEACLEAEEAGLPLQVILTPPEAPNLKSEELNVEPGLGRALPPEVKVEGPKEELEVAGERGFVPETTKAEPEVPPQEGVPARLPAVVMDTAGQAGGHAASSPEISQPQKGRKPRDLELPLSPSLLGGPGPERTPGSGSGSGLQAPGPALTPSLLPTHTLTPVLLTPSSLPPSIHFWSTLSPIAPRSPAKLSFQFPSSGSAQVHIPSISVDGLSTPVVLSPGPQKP
The method, boiled down: (§1)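 GST fusions of human transcription factors were expressed in yeast and captured with glutathione beads. Once given DNA barcodes and pooled alongside a tag-only sample, they were incubated for 30 min at room temperature with 200 nmole of a random double-stranded 16-mer DNA library in Tris/NaCl/DTT/glycerol buffer, then washed, crosslinked (0.1% formaldehyde), proximity-ligated, PCR-amplified and sequenced on an Illumina NextSeq500. The binding signal of each hexamer is its read frequency for a factor divided by its frequency for the tag-only sample.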

A further experiment addresses T2, GABPA (Homo sapiens, UniProt Q06546 1-454).
T2 sequence: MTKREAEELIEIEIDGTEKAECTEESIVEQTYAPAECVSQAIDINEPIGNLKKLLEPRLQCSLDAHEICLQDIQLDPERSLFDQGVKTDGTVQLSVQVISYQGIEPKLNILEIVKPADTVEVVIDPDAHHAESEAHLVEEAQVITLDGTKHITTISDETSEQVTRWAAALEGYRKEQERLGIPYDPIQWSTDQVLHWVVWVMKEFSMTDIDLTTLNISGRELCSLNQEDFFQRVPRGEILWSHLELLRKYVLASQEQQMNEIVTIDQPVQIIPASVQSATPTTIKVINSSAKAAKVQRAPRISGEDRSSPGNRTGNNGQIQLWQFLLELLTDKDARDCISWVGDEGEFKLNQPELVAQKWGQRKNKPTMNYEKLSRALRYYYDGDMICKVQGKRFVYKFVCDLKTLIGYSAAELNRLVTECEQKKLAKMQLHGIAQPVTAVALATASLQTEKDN
In short, it runs like this: as §1

The target in another experiment is T3, ERG (Homo sapiens, UniProt P11308 1-479).
T3 sequence: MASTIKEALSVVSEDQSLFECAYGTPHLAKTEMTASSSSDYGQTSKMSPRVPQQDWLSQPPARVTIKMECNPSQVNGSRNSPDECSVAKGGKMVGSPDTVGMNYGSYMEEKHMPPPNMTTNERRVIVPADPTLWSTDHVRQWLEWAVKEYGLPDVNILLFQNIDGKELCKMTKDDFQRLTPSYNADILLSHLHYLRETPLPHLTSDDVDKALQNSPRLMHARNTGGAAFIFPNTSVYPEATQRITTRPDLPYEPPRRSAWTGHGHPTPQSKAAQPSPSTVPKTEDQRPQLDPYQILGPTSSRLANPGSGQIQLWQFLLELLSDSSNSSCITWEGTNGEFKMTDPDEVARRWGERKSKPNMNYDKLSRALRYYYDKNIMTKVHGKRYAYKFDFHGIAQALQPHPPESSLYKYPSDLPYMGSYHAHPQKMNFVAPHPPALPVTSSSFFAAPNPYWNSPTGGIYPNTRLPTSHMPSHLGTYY
In short, it runs like this:
as §1

A further experiment addresses ELF1 (Homo sapiens, UniProt P32519 1-619). The method, boiled down: as §1
In another experiment the target is T4, EHF (Homo sapiens, UniProt Q9NZC4 1-300).
T4 sequence: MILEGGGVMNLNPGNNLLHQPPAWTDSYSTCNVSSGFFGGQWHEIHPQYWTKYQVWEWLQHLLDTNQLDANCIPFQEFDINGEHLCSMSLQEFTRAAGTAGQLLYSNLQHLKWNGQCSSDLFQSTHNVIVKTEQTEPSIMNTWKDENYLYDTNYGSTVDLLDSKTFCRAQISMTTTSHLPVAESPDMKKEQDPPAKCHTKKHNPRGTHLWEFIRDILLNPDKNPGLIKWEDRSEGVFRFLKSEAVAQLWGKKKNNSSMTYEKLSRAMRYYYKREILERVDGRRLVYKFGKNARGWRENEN
The method, boiled down:
as §1

In the next experiment the target is SPIB (Homo sapiens, UniProt Q01892 1-262). The method, boiled down: as §1
Another experiment addresses T5, FEV (Homo sapiens, UniProt Q99581 1-238).
T5 sequence: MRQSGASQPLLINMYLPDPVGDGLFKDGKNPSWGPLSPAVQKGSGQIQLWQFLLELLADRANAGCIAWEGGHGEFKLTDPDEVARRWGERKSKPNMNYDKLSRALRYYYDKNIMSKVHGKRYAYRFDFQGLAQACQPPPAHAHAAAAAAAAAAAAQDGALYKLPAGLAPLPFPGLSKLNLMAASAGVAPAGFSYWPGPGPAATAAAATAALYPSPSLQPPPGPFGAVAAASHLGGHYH
The method, boiled down: as §1

The target of a further experiment is ETV5 (Homo sapiens, UniProt P41161 1-510). The method, boiled down: as §1
The target in a further experiment is ELF4 (Homo sapiens, UniProt Q99607 1-663). The method, boiled down:
as §1

In a further experiment the target is T6, ELK4 (Homo sapiens, UniProt P28324-2 1-405).
T6 sequence: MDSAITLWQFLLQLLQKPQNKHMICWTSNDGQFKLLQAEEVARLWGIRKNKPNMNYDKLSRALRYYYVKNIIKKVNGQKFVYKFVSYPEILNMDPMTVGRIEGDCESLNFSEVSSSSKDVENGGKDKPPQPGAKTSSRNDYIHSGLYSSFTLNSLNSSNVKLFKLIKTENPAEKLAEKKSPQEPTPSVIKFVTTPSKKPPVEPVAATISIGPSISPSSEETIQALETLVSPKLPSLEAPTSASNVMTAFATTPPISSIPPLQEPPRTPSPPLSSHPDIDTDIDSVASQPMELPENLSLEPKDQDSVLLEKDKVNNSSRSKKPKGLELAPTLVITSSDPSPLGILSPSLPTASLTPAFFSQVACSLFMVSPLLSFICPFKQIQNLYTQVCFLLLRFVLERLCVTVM
The method, boiled down:
as §1

In another experiment the target is T7, ETV2 (Homo sapiens, UniProt O00321 1-342).
T7 sequence: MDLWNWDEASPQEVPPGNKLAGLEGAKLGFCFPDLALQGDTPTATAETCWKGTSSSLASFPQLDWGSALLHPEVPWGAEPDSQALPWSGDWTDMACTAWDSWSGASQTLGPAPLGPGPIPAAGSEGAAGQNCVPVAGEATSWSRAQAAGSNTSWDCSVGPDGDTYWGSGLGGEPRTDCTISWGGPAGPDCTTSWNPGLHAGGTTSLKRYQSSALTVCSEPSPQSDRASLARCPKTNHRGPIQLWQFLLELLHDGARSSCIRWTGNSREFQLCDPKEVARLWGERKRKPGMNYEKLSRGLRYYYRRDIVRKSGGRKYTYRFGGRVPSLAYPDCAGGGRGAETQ
The method, boiled down: as §1

The next experiment has as its target T8, ELF3 (Homo sapiens, UniProt P78545 1-371).
T8 sequence: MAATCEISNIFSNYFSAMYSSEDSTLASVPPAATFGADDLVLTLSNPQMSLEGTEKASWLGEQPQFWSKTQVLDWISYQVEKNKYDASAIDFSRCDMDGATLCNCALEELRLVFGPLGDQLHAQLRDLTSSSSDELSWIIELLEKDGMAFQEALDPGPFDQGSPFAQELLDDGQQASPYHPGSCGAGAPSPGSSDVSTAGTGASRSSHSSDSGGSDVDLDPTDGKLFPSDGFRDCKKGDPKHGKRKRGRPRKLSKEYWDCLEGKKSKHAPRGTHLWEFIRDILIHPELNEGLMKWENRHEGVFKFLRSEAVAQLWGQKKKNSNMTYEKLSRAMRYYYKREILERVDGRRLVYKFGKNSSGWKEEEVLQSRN
In short, it runs like this:
as §1

A further experiment concerns the target ETV1 (Homo sapiens, UniProt P50549 1-477). The method, boiled down:
as §1

The next experiment deals with T9, ERF (Homo sapiens, UniProt P50548 1-548).
T9 sequence: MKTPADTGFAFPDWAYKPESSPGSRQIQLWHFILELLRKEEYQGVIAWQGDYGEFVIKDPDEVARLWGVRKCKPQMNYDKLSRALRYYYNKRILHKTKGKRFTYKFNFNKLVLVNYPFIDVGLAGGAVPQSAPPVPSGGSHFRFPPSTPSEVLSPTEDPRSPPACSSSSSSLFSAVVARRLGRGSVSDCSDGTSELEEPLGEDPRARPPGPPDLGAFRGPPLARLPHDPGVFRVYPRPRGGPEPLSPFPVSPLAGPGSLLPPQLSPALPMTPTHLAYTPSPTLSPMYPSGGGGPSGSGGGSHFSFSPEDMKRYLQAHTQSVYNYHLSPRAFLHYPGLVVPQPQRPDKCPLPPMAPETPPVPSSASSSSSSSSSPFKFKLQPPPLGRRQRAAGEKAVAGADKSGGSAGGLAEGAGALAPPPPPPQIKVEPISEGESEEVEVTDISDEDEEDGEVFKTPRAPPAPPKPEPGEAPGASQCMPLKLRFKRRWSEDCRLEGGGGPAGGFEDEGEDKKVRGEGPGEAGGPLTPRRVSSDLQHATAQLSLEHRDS
In short, it runs like this:
as §1

The next experiment has as its target T10, ETV3L (Homo sapiens, UniProt Q6ZN32 1-361).
T10 sequence: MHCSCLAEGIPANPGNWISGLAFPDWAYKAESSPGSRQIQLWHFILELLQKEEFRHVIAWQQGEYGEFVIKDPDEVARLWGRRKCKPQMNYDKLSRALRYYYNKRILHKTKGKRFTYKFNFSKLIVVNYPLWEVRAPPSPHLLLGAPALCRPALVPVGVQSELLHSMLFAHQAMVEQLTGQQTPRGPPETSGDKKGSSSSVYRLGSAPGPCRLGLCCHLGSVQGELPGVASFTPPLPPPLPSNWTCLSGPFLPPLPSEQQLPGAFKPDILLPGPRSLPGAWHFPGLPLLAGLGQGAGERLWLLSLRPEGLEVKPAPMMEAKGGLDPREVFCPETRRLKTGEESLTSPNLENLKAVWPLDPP
In short, it runs like this: as §1

The target in the next experiment is T11, ETS2 (Homo sapiens, UniProt P15036 1-469).
T11 sequence: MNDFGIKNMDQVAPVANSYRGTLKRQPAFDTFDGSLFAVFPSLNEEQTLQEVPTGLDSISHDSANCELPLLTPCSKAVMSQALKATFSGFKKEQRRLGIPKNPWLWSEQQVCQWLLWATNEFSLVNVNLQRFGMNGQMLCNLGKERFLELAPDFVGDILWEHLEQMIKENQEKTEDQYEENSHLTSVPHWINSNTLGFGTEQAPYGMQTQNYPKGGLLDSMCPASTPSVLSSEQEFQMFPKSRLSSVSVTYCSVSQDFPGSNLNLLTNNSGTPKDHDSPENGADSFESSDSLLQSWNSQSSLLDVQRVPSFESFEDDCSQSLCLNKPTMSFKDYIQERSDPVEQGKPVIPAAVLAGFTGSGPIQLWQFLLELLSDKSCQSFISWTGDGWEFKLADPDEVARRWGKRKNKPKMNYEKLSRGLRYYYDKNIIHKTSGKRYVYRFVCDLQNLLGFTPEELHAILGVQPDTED
The method, boiled down:
as §1

For the next experiment, the target named is T12, SPDEF (Homo sapiens, UniProt O95238 1-335).
T12 sequence: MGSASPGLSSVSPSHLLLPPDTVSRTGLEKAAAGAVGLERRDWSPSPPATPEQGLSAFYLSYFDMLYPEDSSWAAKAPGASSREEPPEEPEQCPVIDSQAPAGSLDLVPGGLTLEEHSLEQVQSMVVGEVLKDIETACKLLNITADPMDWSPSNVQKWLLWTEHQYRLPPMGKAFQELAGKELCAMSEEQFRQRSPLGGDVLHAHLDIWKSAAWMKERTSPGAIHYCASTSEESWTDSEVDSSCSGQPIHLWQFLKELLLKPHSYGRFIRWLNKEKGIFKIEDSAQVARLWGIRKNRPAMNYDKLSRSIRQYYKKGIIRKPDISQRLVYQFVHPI
The method, boiled down:
as §1

For the next experiment, the target named is T13, ETV3 (Homo sapiens, UniProt P41162-2 1-143).
T13 sequence: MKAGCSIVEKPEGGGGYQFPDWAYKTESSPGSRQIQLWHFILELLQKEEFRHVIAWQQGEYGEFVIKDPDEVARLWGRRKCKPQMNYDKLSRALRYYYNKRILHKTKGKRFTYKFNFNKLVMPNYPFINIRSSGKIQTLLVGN
The method, boiled down:
as §1

For the next experiment, the target named is ETV6 (Homo sapiens, UniProt P41212 1-452). In short, it runs like this:
as §1

Sequence of ETV1 (P50549 whole entry): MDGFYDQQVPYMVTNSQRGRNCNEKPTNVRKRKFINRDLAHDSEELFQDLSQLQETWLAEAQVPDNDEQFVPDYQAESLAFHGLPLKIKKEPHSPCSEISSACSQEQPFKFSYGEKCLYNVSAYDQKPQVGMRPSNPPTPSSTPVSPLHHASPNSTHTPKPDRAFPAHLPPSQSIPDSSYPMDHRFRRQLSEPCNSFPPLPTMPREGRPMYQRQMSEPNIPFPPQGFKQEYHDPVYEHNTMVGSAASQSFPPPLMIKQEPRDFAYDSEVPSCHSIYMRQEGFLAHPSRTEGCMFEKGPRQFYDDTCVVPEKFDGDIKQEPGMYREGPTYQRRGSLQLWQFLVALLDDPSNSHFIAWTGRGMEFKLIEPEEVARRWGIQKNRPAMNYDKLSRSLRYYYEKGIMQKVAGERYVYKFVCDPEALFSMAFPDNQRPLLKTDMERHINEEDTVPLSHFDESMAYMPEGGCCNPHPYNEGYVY
Sequence of ETV6 (P41212 whole entry): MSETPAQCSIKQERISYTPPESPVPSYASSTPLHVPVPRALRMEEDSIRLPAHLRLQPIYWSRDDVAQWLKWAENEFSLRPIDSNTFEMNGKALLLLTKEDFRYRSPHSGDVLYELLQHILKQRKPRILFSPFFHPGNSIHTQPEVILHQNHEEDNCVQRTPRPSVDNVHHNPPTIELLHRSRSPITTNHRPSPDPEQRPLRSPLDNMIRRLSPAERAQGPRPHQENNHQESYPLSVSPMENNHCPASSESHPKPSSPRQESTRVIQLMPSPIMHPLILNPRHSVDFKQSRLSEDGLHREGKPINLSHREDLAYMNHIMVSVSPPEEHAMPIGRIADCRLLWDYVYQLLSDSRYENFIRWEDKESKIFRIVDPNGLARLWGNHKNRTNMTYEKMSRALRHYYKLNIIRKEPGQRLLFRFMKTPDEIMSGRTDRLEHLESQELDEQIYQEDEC
Sequence of ETV5 (P41161 whole entry): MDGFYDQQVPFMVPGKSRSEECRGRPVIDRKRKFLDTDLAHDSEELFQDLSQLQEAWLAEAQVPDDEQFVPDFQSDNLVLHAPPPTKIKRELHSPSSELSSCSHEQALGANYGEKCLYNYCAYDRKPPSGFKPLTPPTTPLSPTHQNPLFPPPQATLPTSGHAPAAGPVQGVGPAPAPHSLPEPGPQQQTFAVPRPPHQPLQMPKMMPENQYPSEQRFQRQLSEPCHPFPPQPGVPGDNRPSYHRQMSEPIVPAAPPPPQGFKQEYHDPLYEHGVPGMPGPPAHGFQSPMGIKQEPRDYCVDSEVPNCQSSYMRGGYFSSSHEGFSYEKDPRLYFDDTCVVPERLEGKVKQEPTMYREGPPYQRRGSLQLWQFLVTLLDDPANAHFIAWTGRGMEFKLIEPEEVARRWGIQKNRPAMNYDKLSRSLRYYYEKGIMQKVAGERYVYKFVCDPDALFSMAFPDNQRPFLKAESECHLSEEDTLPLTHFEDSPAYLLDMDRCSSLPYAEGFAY
Sequence of ELF1 (P32519 whole entry): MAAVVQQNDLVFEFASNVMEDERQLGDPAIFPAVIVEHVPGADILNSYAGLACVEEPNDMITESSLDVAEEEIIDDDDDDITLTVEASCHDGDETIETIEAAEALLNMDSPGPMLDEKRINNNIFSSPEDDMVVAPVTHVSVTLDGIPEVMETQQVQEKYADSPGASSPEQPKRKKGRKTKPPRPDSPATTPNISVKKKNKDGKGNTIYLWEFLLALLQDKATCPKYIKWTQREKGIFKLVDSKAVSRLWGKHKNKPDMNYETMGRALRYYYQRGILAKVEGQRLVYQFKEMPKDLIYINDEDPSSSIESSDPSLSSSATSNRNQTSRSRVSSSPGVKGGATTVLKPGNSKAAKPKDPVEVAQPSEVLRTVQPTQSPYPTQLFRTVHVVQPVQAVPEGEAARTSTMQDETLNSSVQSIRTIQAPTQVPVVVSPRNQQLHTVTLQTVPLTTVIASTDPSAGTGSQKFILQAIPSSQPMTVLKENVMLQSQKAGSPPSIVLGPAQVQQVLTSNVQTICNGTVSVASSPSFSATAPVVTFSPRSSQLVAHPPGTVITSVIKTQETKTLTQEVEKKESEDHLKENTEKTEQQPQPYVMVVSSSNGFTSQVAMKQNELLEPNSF
Sequence of SPIB (Q01892 whole entry): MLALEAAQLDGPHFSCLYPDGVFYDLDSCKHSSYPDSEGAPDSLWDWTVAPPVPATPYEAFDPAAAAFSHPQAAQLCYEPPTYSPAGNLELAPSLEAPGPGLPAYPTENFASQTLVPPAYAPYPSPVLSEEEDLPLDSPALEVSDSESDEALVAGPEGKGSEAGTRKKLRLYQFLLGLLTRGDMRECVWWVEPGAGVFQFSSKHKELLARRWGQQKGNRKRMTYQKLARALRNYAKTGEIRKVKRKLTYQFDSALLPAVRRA
Sequence of ELF4 (Q99607 whole entry): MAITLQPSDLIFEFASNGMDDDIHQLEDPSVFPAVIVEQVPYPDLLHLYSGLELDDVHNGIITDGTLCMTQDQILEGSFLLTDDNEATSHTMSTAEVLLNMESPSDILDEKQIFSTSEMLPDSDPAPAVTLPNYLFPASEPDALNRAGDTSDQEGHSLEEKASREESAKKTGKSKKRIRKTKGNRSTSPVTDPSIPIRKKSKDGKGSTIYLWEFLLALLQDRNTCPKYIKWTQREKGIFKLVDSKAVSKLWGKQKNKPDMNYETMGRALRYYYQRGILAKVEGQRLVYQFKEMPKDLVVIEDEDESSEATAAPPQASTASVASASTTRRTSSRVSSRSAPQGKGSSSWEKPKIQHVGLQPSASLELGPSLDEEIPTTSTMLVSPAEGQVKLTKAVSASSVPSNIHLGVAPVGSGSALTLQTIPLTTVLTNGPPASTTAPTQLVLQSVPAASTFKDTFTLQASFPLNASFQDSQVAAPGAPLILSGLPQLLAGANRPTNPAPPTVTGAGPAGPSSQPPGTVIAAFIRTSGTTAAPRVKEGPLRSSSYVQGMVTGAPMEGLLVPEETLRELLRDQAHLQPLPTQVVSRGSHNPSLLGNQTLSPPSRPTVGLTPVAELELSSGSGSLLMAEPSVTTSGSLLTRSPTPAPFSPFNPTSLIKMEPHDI

As to ATGCAG, the binding signal with ELK1 was 1.04 fold enrichment (6-mer frequency, TF over GST control); with GABPA it was 1.14 fold enrichment (6-mer frequency, TF over GST control); in the experiment with ERG, 1.09 fold enrichment (6-mer frequency, TF over GST control); with ELF1 it was 1.03 fold enrichment (6-mer frequency, TF over GST control); in the experiment with EHF it was 1.08 fold enrichment (6-mer frequency, TF over GST control); with SPIB it was 1.22 fold enrichment (6-mer frequency, TF over GST control). The binding signal with FEV was 1.11 fold enrichment (6-mer frequency, TF over GST control); with ETV5, 1.05 fold enrichment (6-mer frequency, TF over GST control); in the experiment with ELF4, 1.05 fold enrichment (6-mer frequency, TF over GST control); with ELK4, 1.15 fold enrichment (6-mer frequency, TF over GST control); with ETV2, 1.1 fold enrichment (6-mer frequency, TF over GST control); with ELF3, 1.05 fold enrichment (6-mer frequency, TF over GST control). The binding signal with ETV1 was 1.1 fold enrichment (6-mer frequency, TF over GST control); with ERF, 1.22 fold enrichment (6-mer frequency, TF over GST control); with ETV3L, 1.08 fold enrichment (6-mer frequency, TF over GST control); with ETS2, 1.11 fold enrichment (6-mer frequency, TF over GST control); in the experiment with SPDEF, 1.05 fold enrichment (6-mer frequency, TF over GST control); with ETV3, 1.06 fold enrichment (6-mer frequency, TF over GST control). Moreover, in the experiment with ETV6, the binding signal is 1.06 fold enrichment (6-mer frequency, TF over GST control).
